Laboratory results published in PubChem BioAssay (Tox21).
Results filed as inconclusive are left out. Active and inactive are the calls of the source. Unless noted, the call rests on the fitted dose curve; in most records, active means well fitted curve in the direction sought with a large enough effect in the repeat runs; inconclusive means weak or mixed curves; inactive means no such curve, though single readings can be large; an effect the other way counts as inactive or inconclusive.

Tests used:
[1] = qHTS assay to identify small molecule agonists of the peroxisome proliferator-activated receptor delta (PPARd) signaling pathway - cell viability counter screen (AID 743211); details: PPARd-bla HEK293H viability, CellTiter-Glo luminescence, 17 h; series mostly up to 62.6 µM; further: nearly all actives have a fitted effect of over 55% in size
How it was run: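 PPARd-bla HEK293H cells (UAS-beta-lactamase reporter) were treated with compounds for 17 h at 37 C. Viability was then read in the same wells by CellTiter-Glo luminescence after 30 min at room temperature.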

[2] = target: Peroxisome proliferator-activated receptor delta (Homo sapiens) (UniProt Q03181); test: qHTS assay to identify small molecule agonists of the peroxisome proliferator-activated receptor delta (PPARd) signaling pathway (AID 743212; calls by dose curve); details: HEK293H PPARd-UAS-bla, beta-lactamase FRET ratio, 17 h; series mostly up to 62.6 µM
Peroxisome proliferator-activated receptor delta (Homo sapiens), sequence (Q03181 whole entry, looked up): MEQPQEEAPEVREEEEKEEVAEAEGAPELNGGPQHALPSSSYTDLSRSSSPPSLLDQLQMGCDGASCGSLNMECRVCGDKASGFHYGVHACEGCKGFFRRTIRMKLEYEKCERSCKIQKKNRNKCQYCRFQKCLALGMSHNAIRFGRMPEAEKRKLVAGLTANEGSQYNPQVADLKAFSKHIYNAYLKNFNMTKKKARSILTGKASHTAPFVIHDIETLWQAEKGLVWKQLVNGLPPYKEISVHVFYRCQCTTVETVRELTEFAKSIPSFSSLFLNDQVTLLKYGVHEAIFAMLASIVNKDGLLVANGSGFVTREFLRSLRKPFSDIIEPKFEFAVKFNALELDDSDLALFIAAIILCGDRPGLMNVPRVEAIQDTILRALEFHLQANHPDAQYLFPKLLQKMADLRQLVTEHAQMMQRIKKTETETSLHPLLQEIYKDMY
How it was run: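 A PPARd-bla HEK293H line with beta-lactamase under an Upstream Activator Sequence is treated with compounds at 37 C. Substrate loading for 2 h at room temperature precedes the fluorescence measurement.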

[3] = qHTS assay to identify small molecule antagonists of the peroxisome proliferator-activated receptor delta (PPARd) signaling pathway - cell viability counter screen (AID 743213); details: PPARd-bla HEK293H viability, CellTiter-Glo luminescence, 17 h; series mostly up to 62 µM; further: nearly all actives have a fitted effect of over 50% in size
How it was run: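 Viability counter-screen, qHTS format: PPARd-bla HEK293H, L165041 300 nM final, 17 h compound exposure at 37 C, CellTiter-Glo luminescence after 30 min RT.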

[4] = target: Peroxisome proliferator-activated receptor delta (Homo sapiens) (UniProt Q03181); test: qHTS assay to identify small molecule antagonists of the peroxisome proliferator-activated receptor delta (PPARd) signaling pathway (AID 743215; active means well fitted inhibition curve with a large enough effect in the signal ratio in the repeat runs, not every such curve was filed as active; the % refers to the signal ratio;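 further: cells stimulated with agonist L165041 at 300 nM final during compound exposure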); details: HEK293H PPARd-UAS-bla, beta-lactamase FRET ratio, antagonist, 17 h; series mostly up to 62 µM
How it was run: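 Antagonist-mode beta-lactamase reporter screen: HEK293H cells with UAS-bla under PPARd control, stimulated by 300 nM L165041 (final) alongside test compound for 17 h at 37 C, then FRET fluorescence after 2 h substrate incubation.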

[5] = qHTS assay to identify small molecule agonists of the farnesoid-X-receptor (FXR) signaling pathway - cell viability counter screen (AID 743218); details: FXR-bla HEK293T viability, CellTiter-Glo luminescence, 16 h; series mostly up to 62.6 µM; further: nearly all actives have a fitted effect of over 45% in size
How it was run: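 In GeneBLAzer FXR-UAS-bla HEK 293T cells, compounds act for 16 h at 37 C. Cell viability is then scored in the reporter wells by CellTiter-Glo, 30 min at RT, luminescence.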

[6] = qHTS assay to identify small molecule antagonists of the farnesoid-X-receptor (FXR) signaling pathway - cell viability counter screen (AID 743221; active means well fitted cell-killing curve with a large enough effect in the repeat runs, not every such curve was filed as active; further: nearly all actives have a fitted effect of over 50% in size); details: FXR-bla HEK293T viability, CellTiter-Glo luminescence, 16 h; series mostly up to 62.6 µM
How it was run: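 FXR-UAS-bla HEK 293T cells were treated with test compounds plus chenodeoxycholic acid (50 uM final) for 16 h at 37 C. Cell viability in the same wells was then read as CellTiter-Glo luminescence after 30 min at room temperature.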

[7] = target: Bile acid receptor (Homo sapiens) (UniProt Q96RI1); test: qHTS assay to identify small molecule antagonists of the farnesoid-X-receptor (FXR) signaling pathway (AID 743217; active means well fitted inhibition curve with a large enough effect in the signal ratio in the repeat runs, not every such curve was filed as active; the % refers to the signal ratio); details: HEK293T FXR-UAS-bla, beta-lactamase ratio, CDCA-stimulated, 16 h; series mostly up to 62.6 µM
Bile acid receptor (Homo sapiens), sequence (Q96RI1 whole entry, looked up): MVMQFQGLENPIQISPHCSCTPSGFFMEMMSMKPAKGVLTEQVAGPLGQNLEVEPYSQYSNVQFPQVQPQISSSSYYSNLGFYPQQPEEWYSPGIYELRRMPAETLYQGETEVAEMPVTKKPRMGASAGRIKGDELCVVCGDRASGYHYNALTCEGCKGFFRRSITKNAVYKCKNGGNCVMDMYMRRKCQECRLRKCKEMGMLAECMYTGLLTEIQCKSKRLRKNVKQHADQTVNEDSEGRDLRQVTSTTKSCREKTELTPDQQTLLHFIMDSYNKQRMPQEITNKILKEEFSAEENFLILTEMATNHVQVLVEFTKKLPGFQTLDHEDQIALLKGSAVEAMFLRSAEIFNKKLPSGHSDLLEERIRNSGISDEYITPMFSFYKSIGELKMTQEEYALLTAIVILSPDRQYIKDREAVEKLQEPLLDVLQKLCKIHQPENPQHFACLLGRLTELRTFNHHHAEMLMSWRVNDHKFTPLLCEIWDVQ
How it was run: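 Beta-lactamase reporter under UAS control in HEK 293T cells; compound exposure 16 h at 37 °C in the presence of chenodeoxycholic acid (50 uM final); signal from B/G FRET substrate after 2 h at room temperature.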

[8] = target: Bile acid receptor (Homo sapiens) (UniProt Q96RI1); test: qHTS assay to identify small molecule agonists of the farnesoid-X-receptor (FXR) signaling pathway (AID 743220; active means well fitted activation curve with a large enough effect in the signal ratio in the repeat runs, not every such curve was filed as active; the % refers to the signal ratio); details: HEK293T FXR-UAS-bla, beta-lactamase FRET ratio, 16 h; series mostly up to 62.6 µM
How it was run: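 Beta-lactamase reporter under UAS control in GeneBLAzer FXR HEK 293T cells (5000/well) measured with LiveBLAzer FRET substrate after 2 h at room temperature. Compound exposure lasted 16 h at 37C.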

[9] = target: Vitamin D3 receptor (Homo sapiens) (UniProt P11473); test: qHTS assay to identify small molecule antagonists of the vitamin D receptor (VDR) signaling pathway (AID 743223; active means well fitted inhibition curve with a large enough effect in the signal ratio in the repeat runs, not every such curve was filed as active; the % refers to the signal ratio); details: VDR-UAS-bla HEK293T, beta-lactamase FRET ratio, 16 h; series mostly up to 61 µM
Vitamin D3 receptor (Homo sapiens), sequence (P11473 whole entry, looked up): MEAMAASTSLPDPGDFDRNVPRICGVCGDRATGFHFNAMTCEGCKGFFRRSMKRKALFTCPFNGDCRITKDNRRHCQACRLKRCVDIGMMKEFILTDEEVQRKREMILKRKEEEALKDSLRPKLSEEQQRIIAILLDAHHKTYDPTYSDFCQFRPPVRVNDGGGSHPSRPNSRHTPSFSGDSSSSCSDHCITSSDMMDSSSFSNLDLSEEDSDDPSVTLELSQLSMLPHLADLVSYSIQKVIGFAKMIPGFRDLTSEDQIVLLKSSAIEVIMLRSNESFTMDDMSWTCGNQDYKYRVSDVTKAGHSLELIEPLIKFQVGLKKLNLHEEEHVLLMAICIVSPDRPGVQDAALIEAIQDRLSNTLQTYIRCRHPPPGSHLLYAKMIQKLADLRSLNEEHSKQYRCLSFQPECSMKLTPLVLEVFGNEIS
How it was run: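 VDR-bla cells were plated, incubated 4 h at 37C, then given compound and 1alpha,25-dihydroxyvitamin D3 (3 nM final). After 16 h at 37C, LiveBLAzer B/G FRET substrate was added for 2 h at room temperature and fluorescence read.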

[10] = target: Vitamin D3 receptor (Homo sapiens) (UniProt P11473); test: qHTS assay to identify small molecule agonists of the vitamin D receptor (VDR) signaling pathway (AID 743222; calls by dose curve); details: HEK293T VDR-UAS-bla, beta-lactamase FRET ratio, 16 h; series mostly up to 63.5 µM
How it was run: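 Agonist activity measured in VDR-bla reporter cells. Exposure 16 h, 37C, 5% CO2; detection by B/G FRET substrate, 2 h RT.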

Measured: Potency

CS(=O)(=O)c1ccc([C@@H](O)[C@@H](CF)NC(=O)C(Cl)Cl)cc1
inactive: [1] | [2] | [3] | [4] | [5] | [6]

CCN(CC)CC1CCCCN1CC(=O)N1c2ccccc2C(=O)Nc2cccnc21 (stereo not given)
not listed: [10]
inactive: all other assays above

COc1cc(C)ccc1C(C)C
not listed: [7] | [10]
inactive: all other assays above

Cc1cc(NS(=O)(=O)c2ccc(N)cc2)nc(C)n1
inactive: [1] | [2] | [3] | [4] | [5] | [6]

N#CSCC(=O)O
not listed: [9] | [10]
inactive: all other assays above

NNS(=O)(=O)c1ccc(Oc2ccc(S(=O)(=O)NN)cc2)cc1
not listed: [5] | [10]
inactive: all other assays above

CCOC(=O)NCCC[Si](OCC)(OCC)OCC
not listed: [7] | [8] | [9]
inactive: all other assays above

CC(=O)OC(C)OC(C)=O
not listed: [6]
inactive: all other assays above

C1CSCCS1
not listed: [7] | [8] | [9]
inactive: all other assays above

O=C1CCCc2ccccc21
not listed: [7] | [8]
inactive: all other assays above

CCOc1ccc(NS(=O)(=O)c2ccc(N)cc2)nn1
inactive: [1] | [2] | [3] | [4] | [5]

OC[C@H]1O[C@@H](O[C@H]2[C@H](O)[C@@H](O)[C@H](O)O[C@@H]2CO)[C@H](O)[C@@H](O)[C@H]1O
not listed: [8] | [9] | [10]
inactive: all other assays above

C[C@@H]1CN(c2c(F)c(F)c3c(=O)c(C(=O)O)cn(C4CC4)c3c2F)C[C@H](C)N1
not listed: [7]
inactive: all other assays above

O=c1[nH]cnc2c1ncn2[C@@H]1O[C@H](CO)[C@@H](O)[C@H]1O
inactive: all assays above

CNCCC(Oc1ccccc1OC)c1ccccc1 (stereo not given)
inactive: all assays above

ICCc1ccccc1
not listed: [7] | [8]
inactive: all other assays above

N#Cc1ccc(C(c2ccc(C#N)cc2)n2cncn2)cc1
not listed: [10]
inactive: all other assays above

FC(F)(F)C(F)(F)C(F)(F)C(F)(F)C(F)(F)C(F)(F)C(F)(F)C(F)(F)Br
not listed: [6]
inactive: all other assays above

CC(C)(CO)[C@@H](O)C(=O)NCCC(=O)O
not listed: [7] | [8]
inactive: all other assays above

CN(CC1(C)CCCO1)S(=O)(=O)c1ccc(Cl)c(S(N)(=O)=O)c1 (stereo not given)
not listed: [9] | [10]
inactive: all other assays above

CCCCCCCCCC#N
not listed: [7] | [8] | [9]
inactive: all other assays above

Cc1nnc(SCC2=C(C(=O)O)N3C(=O)[C@@H](NC(=O)Cn4cnnn4)[C@H]3SC2)s1
inactive: [1] | [2] | [3] | [4] | [5]

Cc1cc(S(=O)(=O)O)c(N)cc1Cl
inactive: [1] | [2] | [3] | [4] | [5]

Cc1ccsc1C(=CCCN1CCC[C@@H](C(=O)O)C1)c1sccc1C
inactive: [1] | [2] | [3] | [4] | [5] | [6]

COc1cc(N)c(Cl)cc1C(=O)NC1CCN(Cc2ccccc2)CC1
inactive: all assays above

COC(=O)/C=C(/C)N
not listed: [7] | [8]
inactive: all other assays above

O=[N+]([O-])c1nccn1CO[C@@H](CO)[C@H](O)CO
inactive: [1] | [2] | [3] | [4] | [7] | [6]

O=C1C=CC(=O)O1
not listed: [5]
inactive: all other assays above

CCOC(=O)C1CC(=O)C(=C(O)C2CC2)C(=O)C1 (stereo not given)
inactive: all assays above

Nc1cccc(S(=O)(=O)O)c1
not listed: [7] | [8] | [9]
inactive: all other assays above

CC1=C(O)C(=O)OC1C (stereo not given)
not listed: [6] | [8]
inactive: all other assays above

CCCc1c2oc(C(=O)O)cc(=O)c2cc2c(=O)cc(C(=O)O)n(CC)c12
not listed: [8]
inactive: all other assays above

O=C1Nc2ccc([N+](=O)[O-])cc2C1=O
inactive: [1] | [2] | [3] | [4] | [5] | [6]

CCOC(=O)c1ccccc1O
not listed: [7] | [8]
inactive: all other assays above

CC(C)(C)C1CCCCC1=O (stereo not given)
inactive: [1] | [2] | [3] | [4] | [5] | [6]

C=CC(C)(O)CC/C=C(\C)CCC=C(C)C (stereo not given)
not listed: [9] | [10]
inactive: all other assays above

O=C1CCC(C2CCCCC2)CC1
not listed: [5]
inactive: all other assays above

COc1ccccc1OCC(O)COC(N)=O (stereo not given)
inactive: [1] | [2] | [3] | [4] | [5] | [6]

COc1ccccc1N1CCN(CCCNc2cc(=O)n(C)c(=O)n2C)CC1
not listed: [5] | [7] | [8]
inactive: all other assays above

CCCC1CCC(=O)O1 (stereo not given)
not listed: [7] | [8]
inactive: all other assays above

COC(=O)N[C@H](C(=O)N[C@@H](Cc1ccccc1)[C@@H](O)CN(Cc1ccc(-c2ccccn2)cc1)NC(=O)[C@@H](NC(=O)OC)C(C)(C)C)C(C)(C)C
not listed: [6] | [7] | [8]
inactive: all other assays above

Cc1c(N)cccc1N
not listed: [7] | [8]
inactive: all other assays above

CCCN(CCC)C(=O)C(CCC(=O)O)NC(=O)c1ccccc1 (stereo not given)
inactive: [1] | [2] | [3] | [4] | [5] | [10]

CCN(CC)C(=O)N(CC)CC
not listed: [5] | [7] | [8]
inactive: all other assays above

O=S(=O)(O)C(F)(F)F
not listed: [7] | [8] | [10]
inactive: all other assays above

CN1CCN(N)CC1
inactive: [1] | [2] | [3] | [4] | [6]

CC(C)Nc1nc(N)nc(Cl)n1
not listed: [5] | [7] | [8]
inactive: all other assays above

CCCCN1C[C@H](O)[C@@H](O)[C@H](O)[C@H]1CO
not listed: [5] | [7] | [8]
inactive: all other assays above

CCCCCCCCOC(=O)CCCCCCCCC(=O)OCCCCCCCC
not listed: [5] | [7] | [8]
inactive: all other assays above

CC1=CC(=O)CC(C)(C)C1=O
inactive: [1] | [2] | [3] | [4] | [5] | [9]

CCCCCCCCCC/C=C/C#N
not listed: [5] | [7]
inactive: all other assays above

Cc1c(C(=O)NCCO)[n+](=O)c2ccccc2n1[O-]
not listed: [7] | [8] | [10]
inactive: all other assays above

O=C1CCCCC1C1CCCCC1 (stereo not given)
not listed: [5] | [7] | [8]
inactive: all other assays above

CCN[C@H]1CN(CCCOC)S(=O)(=O)c2sc(S(N)(=O)=O)cc21
not listed: [5] | [7] | [8]
inactive: all other assays above

CN(C)CCOc1ccccc1Cc1ccccc1
not listed: [6] | [7] | [8]
inactive: all other assays above
